Assay results published in the supplement of paper PMC6555819.

Assays:
Experiment in all cases: PBM binding z-score (relative to random genomic background probes); higher = stronger binding; sequences stand for … in GC…GCGATTGACAGCGTAGAATGAAGG
[1] = tested on: RARb homodimer (NR concentration 270 nM)
Procedure, shortened: (§1)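 For binding z-scores, the reference was random background probes on custom Agilent 4×180K protein-binding microarrays. These arrays were incubated 1 h with ligand-free nuclear receptor dimers in PBS pH 7.4, 2% milk, 0.02% Triton X-100, 1 mM DTT, 0.2 mg/mL BSA and 0.4 mg/ml salmon testes DNA. Fluorescence was scanned after antibody detection of each partner (one per run) and regression-normalized.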

[2] = tested on: RARg:RXRa (NR concentration 270 nM, RXRa partner concentration 90 nM)
Procedure, shortened: as §1

[3] = tested on: RARg homodimer (NR concentration 270 nM)
Procedure, shortened: as §1

[4] = tested on: RXRa DBDmut IVT, anti-RXR (DBD mutation: RXRa K156A/R161A, NR concentration 90 nM)
Procedure, shortened: as §1

[5] = tested on: RXRa homodimer (NR concentration 180 nM)
Procedure, shortened: as §1

[6] = tested on: THRa:RXRa (NR concentration 90 nM, RXRa partner concentration 90 nM)
Procedure, shortened: as §1

[7] = tested on: THRa homodimer (NR concentration 90 nM)
Procedure, shortened: as §1

[8] = tested on: VDR homodimer (NR concentration 270 nM)
Procedure, shortened: as §1

| Sequence | PBM binding z-score [1] | PBM binding z-score [2] | PBM binding z-score [3] | PBM binding z-score [4] | PBM binding z-score [5] | PBM binding z-score [6] | PBM binding z-score [7] | PBM binding z-score [8] |
| --- | --- | --- | --- | --- | --- | --- | --- | --- |
| GCTGCTATGTCAACTGATGGTCAGCTAAAGCTCG | 0.659 | 0.506 | 0.101 | 0.137 | -0.00112 | -0.0819 | -1.13 | -0.702 |
| CCTTACGGGTCACTGACAGGTAATAGCATTTGGA | 2.83 | 5.08 | 4.26 | 1.55 | 4.7 | 2.64 | 0.085 | 0.456 |
| CCTGCTAGGTCAATGATCAGCTAAAGCAGCTCGC | 2.32 | 3.18 | 4.16 | 1.82 | 1.83 | 1.99 | -0.185 | -0.421 |
| GCGATTAGTTGAAAGGGCAACCGAATGATTCTCG | 1.82 | 1.14 | 1 | 0.582 | 1.27 | 0.405 | -0.273 | 0.184 |
| ATCTCTAGGTAAAAGTTCAGTTAATCCCGAGGAT | 2.52 | 2.1 | 2.04 | 0.885 | 1.63 | 1.61 | 0.805 | 2.12 |
| TCTGCTAGGTCAACGATGGTCAGCTTATCTGCTA | 3.56 | 4.14 | 4.75 | 1.26 | 2.49 | 3.22 | 0.783 | -0.342 |
| CGTCCAAGGTCATAGGCGGTCAGTGAAGACAGAT | 4.09 | 6.05 | 6.4 | 3.89 | 5.94 | 4.35 | 2.21 | 3.22 |
| TTAACAAGGTGAAGGTCGTTGATCCCTCTGTAGA | 1.5 | 1.38 | 1.26 | 0.219 | 1.88 | 2.4 | 0.923 | 0.715 |
| TCTATTAGTTGATTAGGGAAACCGAAACAGCGGA | 0.0312 | 0.311 | 0.329 | 1.18 | 0.472 | 0.12 | 0.159 | 0.507 |
| TCTTGTAGATCAGCAGGTTAAGAGAGCTGGCCAA | -0.156 | -0.1 | -0.407 | 0.292 | 0.367 | -0.0987 | -0.325 | -0.364 |
| ACAGACAGGTGATGAAGATAACTCAGGCTATCAT | 0.036 | 0.0914 | 0.567 | -0.415 | 0.164 | 0.061 | -0.111 | -0.302 |
| CGTCCAAGGTCTAAGGTCAGTGAAGAGATGACGG | 3.66 | 3.47 | 4.02 | 1.14 | 3.1 | 3.65 | 3.24 | 1.1 |
| CAGCCTAGGTCAGGGCCAGTATCGGAGGAACGTT | 2.85 | 3.16 | 4.2 | -0.106 | 1.55 | 1.96 | 0.58 | -0.476 |
| CCTAATGGGCCATCAGGTCATTGATATCAACGTT | 2.76 | 2.27 | 2.23 | 0.496 | 1.39 | 3.38 | 2.92 | 1.57 |
| AGAATAAGGTTAAGATCAGGGAAACAGAATACAT | 1.25 | 2.16 | 1.8 | 0.838 | 2.38 | 2.66 | 1.26 | 0.515 |
| TTACCAAGGTGAAAGGTCGTTTATGCACGCCTTG | 2.24 | 3.89 | 1.62 | 1.14 | 5.38 | 3.17 | 0.854 | 2.03 |
| CGAACTAGGTCAAGGACAGTGAATCTCCGCACGC | 3.01 | 3.95 | 4.49 | 1.42 | 2.57 | 3.25 | 2.14 | 0.847 |
| TCTATTCGTTGAAGGGCAACCGACGAGTCCGTTT | 1.39 | 0.744 | 0.769 | 1.49 | 0.993 | 0.507 | 0.017 | 1.27 |
| AGAATGAGGTTATTACGATCAGGGAATTGCGGTC | 1.07 | 1.35 | 1.1 | 2.37 | 2.06 | 2.44 | 0.982 | 1.6 |
| TATACAGGGTTAAAGGCCAGAGTACGAATGTCGA | 1.55 | 2.41 | 1.59 | 0.596 | 3.28 | 1.56 | 0.124 | 0.851 |
| GCTTGTAGACCAAGGTTAAGAAAGACTAAGCTAA | 0.241 | 0.214 | 0.239 | -0.149 | 0.485 | 0.969 | -0.368 | -0.0799 |
| TTACCAAGGTGAGATGAGGTCGTTGATCCAACTC | 1.54 | 1.49 | 1.26 | 0.446 | 1.85 | 4.77 | 2 | 2.31 |
| CCTAGTTGGACAGGAGGTCACACACCGGATATGA | 3.81 | 4.2 | 3.71 | 1.02 | 3.96 | 3.41 | 2.18 | 2.39 |
| GTACCAAGGTGAATAGGTCGTTGTTGAGTAGGCG | 1.89 | 2.4 | 1.05 | 0.135 | 1.64 | 1.81 | 0.601 | 0.168 |
| CCTGCTAGGTCATGGTCTGCTAATCTACAGTATG | 2.97 | 3.73 | 4.43 | 2.02 | 2.66 | 3.17 | 1.35 | 0.439 |
| CTTATTAGTTGACCATAAGGGCAACCGAAGCTCG | 2.23 | 1.24 | 1.13 | 0.578 | 0.722 | 2.04 | 1.36 | 0.553 |
| AGAATAAGGTTATTAAGATCAGGGAATTGCGGTC | 1.1 | 1.39 | 1.13 | 1.47 | 1.58 | 2.42 | 0.933 | 0.967 |
| ATCTCTAGGTAACCAAGTTCAGTGATTGCCGAAC | 1.45 | 0.546 | 0.823 | 1.02 | 0.505 | 1.44 | 0.949 | 2.76 |
